Consider five molecules from PubChem BioAssay.

Assay [1] in a line: antimalarial activity against Dd2 strain (AID 2302;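 active = growth inhibition above 50% at the single 2 µM test dose, taken to imply half-maximal potency below 2 µM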;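 note: 0% = DMSO untreated growth and 100% = chloroquine plus artemisinin killed control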). The conditions noted are these: P. falciparum Dd2 in RBCs, LDH growth readout, 72 h; at 2 µM; active compounds read high.
Assay [2] is described as follows: HepG2 cytotoxicity, primary screen, cytotoxicity control for P. falciparum antimalarial project, cell-based, ATP luminescence (AID 2303;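 active = inhibition above 50%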;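 note: 0% = DMSO wells and 100% = digitonin-killed cells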). The following applies: HepG2 viability, 24-48 h, at 10 µM, active compounds read high.
Assay [3] addresses L-lactate dehydrogenase (Plasmodium falciparum (isolate CDC / Honduras)) (UniProt Q27743). Put plainly: PfLDH activity inhibition – cell lysate, 3D7 strain, counter-screen for P. falciparum growth inhibition project (AID 2304).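 Note: 0% = vehicle and 100% = reference inhibitor.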 The conditions noted are these: P. falciparum 3D7 crude extract, LDH APAD/NBT absorbance; at 2 µM; active compounds read high. Background: A counterscreen serves to expose hits that act by an unwanted route or on another target.

The nature of assay [4]: inhibition of 3D7 malaria parasite growth – strain 3D7 (AID 2306).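 Note: 0% = DMSO wells and 100% = chloroquine plus artemisinin control wells.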 The following applies: P. falciparum 3D7 erythrocytic growth, LDH absorbance, 72 h; at 2 µM; active compounds read high.
Assay [5] deals with Calcium-dependent protein kinase 1 (Plasmodium falciparum (isolate 3D7)) (UniProt P62344). In words: PfCDPK1 kinase inhibitors, biochemical, TCAMS library (AID 1159585; cut-off not given, nearly all actives have IC50 up to about 0.98 µM;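 note: inhibitors leave more ATP so luminescence rises with inhibition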). The following applies: recombinant PfCDPK1, Kinase-Glo ATP depletion luminescence. Background: Kinase-Glo measures the ATP left after a reaction by luminescence.
Assay [6] addresses Plasmodium falciparum protein kinase 6 (PK6, PF3D7_1337100) (UniProt Q8IDW1). In words: PfPK6 kinase inhibitors, biochemical, TCAMS library (AID 1159586). The following applies: recombinant PfPK6, Kinase-Glo ATP depletion luminescence.
The target of assay [7] is Protein kinase 7 (PK7), Plasmodium falciparum 3D7 (PF3D7_0213400) (UniProt Q7YTF7). Put plainly: inhibition of Plasmodium PK7 catalytic activity – biochemical, TCAMS antimalarial set, Kinase-Glo luminescence (AID 1159587). The following applies: recombinant PfPK7, Kinase-Glo ATP depletion luminescence.
For assay [8], the target named is Calcium-dependent protein kinase 4 (Plasmodium falciparum (isolate 3D7)) (UniProt Q8IBS5). In words: PfCDPK4 kinase inhibitors, biochemical, TCAMS library (AID 1159588; cut-off not given, nearly all actives have IC50 up to about 0.91 µM). The following applies: recombinant PfCDPK4, Kinase-Glo ATP depletion luminescence.

A word on the inhibition: it is the relative decrease from the control value, in per cent.

A number with no mark means an inactive call. For some of these results: Results with a measured potency or affinity are listed apart. Active and inactive are the calls of the source. Unless noted, the rule behind the calls is not given here.

Sequence of Calcium-dependent protein kinase 4 (Plasmodium falciparum (isolate 3D7)) (Q8IBS5 whole entry, looked up): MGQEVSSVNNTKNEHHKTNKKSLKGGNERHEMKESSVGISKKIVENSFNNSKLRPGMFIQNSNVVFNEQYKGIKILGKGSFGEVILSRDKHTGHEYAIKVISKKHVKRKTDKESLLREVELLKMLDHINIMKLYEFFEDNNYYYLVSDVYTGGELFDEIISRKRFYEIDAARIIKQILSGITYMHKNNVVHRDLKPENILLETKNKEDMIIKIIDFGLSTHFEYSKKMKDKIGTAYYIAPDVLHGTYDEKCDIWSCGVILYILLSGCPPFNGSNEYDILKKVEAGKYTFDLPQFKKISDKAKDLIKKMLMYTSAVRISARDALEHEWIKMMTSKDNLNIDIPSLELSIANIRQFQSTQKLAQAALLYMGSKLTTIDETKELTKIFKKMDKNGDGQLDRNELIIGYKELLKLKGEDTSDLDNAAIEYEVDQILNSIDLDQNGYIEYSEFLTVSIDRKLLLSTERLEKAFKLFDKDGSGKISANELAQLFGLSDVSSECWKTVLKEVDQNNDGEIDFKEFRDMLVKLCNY
Sequence of Protein kinase 7 (PK7), Plasmodium falciparum 3D7 (PF3D7_0213400) (Q7YTF7 1-343): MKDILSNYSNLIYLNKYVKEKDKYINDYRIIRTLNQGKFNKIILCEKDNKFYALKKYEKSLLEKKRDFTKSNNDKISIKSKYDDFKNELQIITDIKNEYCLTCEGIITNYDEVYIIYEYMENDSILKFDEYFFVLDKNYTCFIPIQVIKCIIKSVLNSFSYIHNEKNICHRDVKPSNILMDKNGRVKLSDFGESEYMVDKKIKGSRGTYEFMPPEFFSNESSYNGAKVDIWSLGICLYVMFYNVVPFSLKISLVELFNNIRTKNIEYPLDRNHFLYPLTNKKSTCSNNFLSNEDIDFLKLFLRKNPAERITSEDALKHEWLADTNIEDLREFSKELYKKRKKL
Sequence of L-lactate dehydrogenase (Plasmodium falciparum (isolate CDC / Honduras)) (Q27743 whole entry, looked up): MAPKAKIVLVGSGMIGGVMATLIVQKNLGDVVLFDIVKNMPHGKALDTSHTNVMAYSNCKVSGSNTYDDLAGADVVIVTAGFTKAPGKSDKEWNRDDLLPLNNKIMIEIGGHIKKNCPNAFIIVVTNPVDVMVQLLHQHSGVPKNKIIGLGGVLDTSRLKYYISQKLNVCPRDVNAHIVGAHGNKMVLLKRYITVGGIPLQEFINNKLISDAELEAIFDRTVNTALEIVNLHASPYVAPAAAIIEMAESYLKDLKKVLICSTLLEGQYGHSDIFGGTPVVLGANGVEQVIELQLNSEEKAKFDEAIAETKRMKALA
Sequence of Calcium-dependent protein kinase 1 (Plasmodium falciparum (isolate 3D7)) (P62344 whole entry, looked up): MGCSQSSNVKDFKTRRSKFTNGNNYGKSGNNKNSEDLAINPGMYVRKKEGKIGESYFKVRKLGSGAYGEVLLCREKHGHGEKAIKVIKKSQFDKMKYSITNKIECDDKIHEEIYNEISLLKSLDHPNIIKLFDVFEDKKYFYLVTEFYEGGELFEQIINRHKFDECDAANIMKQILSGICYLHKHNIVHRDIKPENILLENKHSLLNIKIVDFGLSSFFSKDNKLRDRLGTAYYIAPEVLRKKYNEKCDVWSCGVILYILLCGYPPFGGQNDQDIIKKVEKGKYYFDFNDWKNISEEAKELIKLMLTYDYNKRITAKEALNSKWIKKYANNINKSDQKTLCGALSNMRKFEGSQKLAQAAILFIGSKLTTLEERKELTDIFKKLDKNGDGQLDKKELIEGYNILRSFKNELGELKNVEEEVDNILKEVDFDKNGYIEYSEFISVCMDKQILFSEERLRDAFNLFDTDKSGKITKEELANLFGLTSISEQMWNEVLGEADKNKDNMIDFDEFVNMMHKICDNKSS
Sequence of Plasmodium falciparum protein kinase 6 (PK6, PF3D7_1337100) (Q8IDW1 1-305): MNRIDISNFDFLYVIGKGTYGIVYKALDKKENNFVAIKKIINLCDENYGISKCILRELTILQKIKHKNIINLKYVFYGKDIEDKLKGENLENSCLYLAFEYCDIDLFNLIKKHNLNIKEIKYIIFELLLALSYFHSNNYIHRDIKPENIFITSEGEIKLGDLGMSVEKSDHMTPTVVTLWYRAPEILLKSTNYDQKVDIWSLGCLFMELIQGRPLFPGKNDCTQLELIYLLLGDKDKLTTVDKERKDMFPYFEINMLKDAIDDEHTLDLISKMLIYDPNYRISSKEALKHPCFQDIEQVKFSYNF

As to `N#Cc1cccc(NC(=O)c2cccc(S(=O)(=O)NC3CCN(CC4CCCCC4)C3)c2)c1` (stereo not given), the figures for the growth inhibition in assay [1] and in assay [4] were 27% and 101% (active), respectively. In addition, the results for the inhibition in assay [2] and in assay [3] were 29% and 1%, respectively. Further, the outcome in assay [5], in assay [6], in assay [7] and in assay [8] was inactive.
Consider `Cc1cccc(C)c1CNc1ccnc2cc(Br)ccc12`, for which the growth inhibition in assay [1] is 99% (active); in assay [4], 95% (active). For the same molecule, the results for the inhibition in assay [2] and in assay [3] were 24% and -3%, respectively. The outcome in assay [5], in assay [6], in assay [7] and in assay [8] was inactive.
With `Cc1cc(CNCCCCCCNCc2ccc(-c3ccccc3)cc2)ccc1O`, the results for the growth inhibition in assay [1] and in assay [4] were -2% and 98% (active), respectively. Besides, the inhibition is 90% (active) in assay [2] and -3% in assay [3]. The outcome in assay [5], in assay [6], in assay [7] and in assay [8] was inactive.
Consider `CNC(=O)c1cc(S(=O)(=O)Nc2ccc(OC)cc2)cs1`, for which the growth inhibition in assay [1] is 48%; in assay [4], 95% (active). For the same molecule, the inhibition in assay [2] was 11%; in assay [3] it was -6%. Also, the result in assay [5], in assay [6], in assay [7] and in assay [8] was inactive.
For `Cc1nc(-c2cccc(C(=O)N(Cc3cncn3Cc3cccc(C(F)(F)F)c3)CC3CC3)c2)cs1`, the growth inhibition in assay [1] was 17%; in assay [4] it was 97% (active). Also, the values for the inhibition in assay [2] and in assay [3] were 7% and 4%, respectively. Also, the result in assay [5], in assay [6], in assay [7] and in assay [8] was inactive.
